Source: PubChem BioAssay (NCATS)
Records with an inconclusive call do not appear. Entries that show only a call come without a potency. Values without a mark were called inactive. Active and inactive are the calls of the source. Calls come from the whole dose curve; as a rule, active = well fitted curve in the direction sought with a large enough effect; inconclusive = small, poorly fitted or top-dose-only effect, or another doubt; inactive = no such curve, though single readings can be large; an effect the other way counts as inactive or inconclusive. Where a SMILES comes first, the peptide text is derived from it. [ ]: non-standard residue; d: D form. PhLac = O=C(O)[CH](O)Cc1ccccc1; NMeV = CN[CH](C(=O)O)C(C)C
Note: nearly all actives have a fitted effect of over 70% in size.
Potency is the fitted concentration of half-maximal effect.

Experiment: Primary qHTS for inhibitors of nuclear receptor binding SET domain protein 2 (NSD2) in an isogenic RCH-ACV NSD2 p.E1099K mutant (9B) (AID 1645876)
Conditions: RCH-ACV NSD2 E1099K (9B) viability, CellTiter-Glo, 72 h; series mostly up to 44.9 µM
For `O=C(/C=C/c1ccc(O)cc1)OCC1=C[C@@H](O)[C@@H]2C=CO[C@@H](O[C@@H]3O[C@H](CO)[C@@H](O)[C@H](O)[C@H]3O)[C@H]12`, the Potency was “inactive”. For `C=C1C[C@]23C[C@H]1CC[C@H]2[C@@]12C=C[C@H](O)[C@@](C)(C(=O)O1)[C@H]2[C@@H]3C(=O)O`, the Potency was “inactive”. In the case of `CCC(NC(=O)CC(NC(=O)C(CO)NC(=O)C(CC)NC(=O)c1ccc[nH]1)c1ccccc1)C(=O)O` (stereo unspecified), the Potency is reported as “inactive”. With `C[C@]12CCC(=O)C=C1[C@@H](O)C[C@@H]1[C@@H]2[C@@H](O)C[C@@]2(C)[C@H]1CC[C@]2(O)C(=O)CO` the Potency was “inactive”. For `C=C1CC2(C(=O)O)CC1CCC2C1(C)CCCC2(C)C(=O)OC(O)C21` (stereo unspecified), the Potency was “inactive”. `C[C@@H](O)[C@H](N)C(=O)N1CCC[C@H]1C(=O)N1CCC[C@H]1C(=O)N[C@H](C(N)=O)[C@@H](C)O` (H-TPPT-NH2) gave an activity change, negative = viability loss of 0.764% [at 9.23 µM]. For `C[C@H]1C[C@H]2[C@@H]3CCC4=CC(=O)C=C[C@]4(C)[C@@]3(F)[C@@H](O)C[C@]2(C)[C@@]1(O)C(=O)COP(=O)(O)O`, the Potency was “inactive”. For `COC(=O)C1=C[C@@H](O)[C@@H](O)[C@H](O[C@@H]2O[C@H](COC(=O)/C=C/c3ccccc3)[C@@H](O)[C@H](O)[C@H]2O)C1`, the Potency was “inactive”. With `CC(=O)[C@@H]1CC[C@]2(C(=O)O)CC[C@]3(C)C(CCC4[C@@]5(C)CC[C@H](O)C(C)(C)C5CC[C@]43C)C12` (stereo partly specified) the Potency was 7.96 µM (active). For `O=C(O[C@H]1[C@@H]2C[C@@H]3OC[C@@](O)([C@H]2[C@H](O[C@@H]2O[C@H](CO)[C@@H](O)[C@H](O)[C@H]2O)O3)[C@@H]1O)c1ccccc1`, the Potency was “inactive”. For `C/C=C/C=C/C=C/C(=O)O[C@@H]1[C@@H](OC)C2=C(C(=O)N(C(C)C(=O)O)C2)[C@@]2(C)CCCC(C)(C)[C@H]12` (stereo partly specified), the Potency was “inactive”. In the case of `CC1CCC2(C(=O)OC3OC(CO)C(O)C(O)C3O)CCC3(C)C(=CCC4C5(C)CC(O)C(O)C(C)(C(=O)O)C5CCC43C)C2C1(C)O` (stereo unspecified), the Potency is reported as “inactive”. With `COc1ccc(C(=O)O[C@H]2CC(C)=CC[C@@]3(C)[C@@H](OC(C)=O)C[C@@](O)(C(C)C)[C@H]23)cc1` the Potency was “inactive”. In the case of `CC(C)=CCc1ccc(Oc2c(O)cc(C)cc2CO)c(C(=O)O)c1O`, the Potency is reported as “inactive”. For `CCN[C@@H]1C[C@H](N)[C@@H](O[C@H]2OC(CN)=CC[C@H]2N)[C@H](O)[C@H]1O[C@H]1OC[C@](C)(O)[C@H](NC)[C@H]1O`, the Potency was “inactive”. With `C=C1[C@@H]2CC[C@@]3(C)[C@H](c4ccoc4)OC(=O)C[C@]13O[C@H]1CC(=O)C(C)(C)[C@H](CC(=O)OC)[C@]12C` the Potency was “inactive”.

Experiment: Primary qHTS for inhibitors of nuclear receptor binding SET domain protein 2 (NSD2) in an RCH-ACV wild type WT cells (2C) (AID 1645877)
Conditions: RCH-ACV (leukaemia line) NSD2 WT (2C) viability, CellTiter-Glo, 72 h; series mostly up to 44.9 µM
In the case of `N#CC1C(=O)Nc2scc(-c3ccc(-c4ccccc4O)cc3)c2C1=O` (stereo unspecified), the Potency is reported as “inactive”. With `Cn1c(=O)c2nc(/C=C/c3cccc(Cl)c3)n(C)c2n(C)c1=O` the Potency was “inactive”. In the case of `CO/N=C(/C(=O)N[C@@H]1C(=O)N2C(C(=O)O)=C(CSC(=O)c3ccco3)CS[C@H]12)c1csc(N)n1`, the Potency is reported as “inactive”. For `CC(=O)OC(CSC1CCC(=O)OC(C)CCC(=O)C1)C(=O)O` (stereo unspecified), the Potency was “inactive”. For `COc1cc(C)c(C(=O)O[C@H]2[C@@H](O)[C@H](n3ccc(=O)[nH]c3=O)O[C@@H]2CO)c(OC)c1`, the Potency was “inactive”. In the case of `CC(CCC1(O)OC2CC3C4CCC5CC(O[C@@H]6O[C@H](CO)[C@@H](O)[C@H](O)[C@H]6O[C@@H]6OC[C@@H](O)[C@H](O)[C@H]6O)C(O)CC5(C)C4CCC3(C)C2C1C)CO[C@@H]1O[C@H](CO)[C@@H](O)[C@H](O)[C@H]1O` (stereo partly specified), the outcome is reported as “inactive [at 9.23 µM]”. With `CC1(C)CCCC2(C)C3=C(C(=O)OC3O)C(O)CC12` (stereo unspecified) the Potency was “inactive”. For `CCC1CC2C(C)=CC3CCCCC3C2(C)C2(OC(=O)C(C)(O)OC2=O)O1` (stereo unspecified), the Potency was “inactive”. In the case of `C/C=C/C=C/C=C/C(=O)O[C@@H]1C=C(CO)C(O)(C(=O)O)[C@@]2(C)CCCC(C)(C)[C@H]12` (stereo partly specified), the Potency is reported as “inactive”. With `C=C(C(=O)O)[C@@H]1CC=C2CCC[C@H](C)[C@@]2(C)C1` the Potency was “inactive”. With `CC(C)C1=CC2=CCC3[C@](C)(CCC[C@@]3(C)C(=O)O)C2CC1=O` (stereo partly specified) the Potency was “inactive”. Compound `C/C=C(\C)C(=O)O[C@@H]1CC2[C@@H](CC=C3C[C@@H](O[C@H]4C[C@H](OC)[C@H](O[C@H]5C[C@H](OC)[C@H](O[C@H]6C[C@H](OC)[C@H](O[C@H]7C[C@@H](OC)[C@H](O[C@@H]8O[C@H](CO)[C@@H](O)[C@H](O)[C@H]8O)[C@@H](C)O7)[C@@H](C)O6)[C@@H](C)O5)[C@@H](C)O4)CC[C@@]32C)[C@@]2(O)CC[C@H](C(C)=O)[C@@]12C` (stereo partly specified) has an activity change, negative = cell killing of -18.8% [at 9.23 µM]. With `CC1(CCC(=O)O)C(=O)C=CC23CC4CC(OC4(C)C2O)C13` (stereo unspecified) the Potency was “inactive”. With `C=C[C@H]1[C@H](O[C@@H]2O[C@H](CO[C@@H]3OC[C@](O)(CO)[C@H]3O)[C@@H](O)[C@H](O)[C@H]2O)OC=C2C(=O)OCC[C@H]21` the Potency was “inactive”. With `CC(=O)OCC(=O)O[C@@H]1[C@H]2[C@@H](OC(=O)c3ccccc3)[C@@H](C)C[C@]2(O)[C@H](OC(C)=O)C2(C)[C@H]3CC(C)(C)C(=O)[C@@H]3CC1(OC(C)=O)[C@@H]2OC(C)=O` (stereo partly specified) the Potency was “inactive”. With `CCC[C@@H]1C[C@@H](C(=O)N[C@@H]([C@H]2O[C@H](SC)[C@H](O)[C@@H](O)[C@@H]2O)[C@@H](C)O)N(C)C1` the Potency was “inactive”. For `C[C@@H]1CC[C@]2(C(=O)O)CC[C@]3(C)C(=CCC4[C@]5(C)C(CC[C@]43C)C(C)(C)[C@@H](O)[C@H](O)[C@@H]5O)C2[C@]1(C)O` (stereo partly specified), the Potency was “inactive”. With `CC1(C(=O)O)CCCC2(C)C1CCC13CC(CCC21)C1(CO)OC31` (stereo unspecified) the Potency was “inactive”. In the case of `C=CC1(C)C=C2C(=O)CC3C(C)(C)CCCC3(C(=O)O)C2(O)CC1` (stereo unspecified), the Potency is reported as “inactive”. In the case of `CC(=O)O[C@@H]1[C@H](O[C@@H]2OC[C@](O)(CO)[C@H]2O)[C@@H](O[C@@H]2O[C@@H](C)[C@H](O)[C@@H](O)[C@H]2O)[C@H](OC(=O)[C@]23CCC(C)(C)C[C@H]2C2=CCC4[C@@]5(C)C[C@H](O)[C@H](O[C@@H]6O[C@H](C(=O)O)[C@@H](O)[C@H](O)[C@H]6O)[C@@](C)(C(=O)O)C5CC[C@@]4(C)[C@]2(C)CC3)O[C@@H]1C` (stereo partly specified), the activity change, negative = cell killing is reported as -8.29% [at 9.23 µM]. In the case of `CC(C)C(C(=O)N1CCCC1C(=O)O)N(C)C(=O)C(O)Cc1ccccc1` (stereo unspecified) (H-[PhLac]-[NMeV]-Pro-OH; configuration not given here), the Potency is reported as “inactive”. In the case of `OCC1=CC[C@@H]2C=CO[C@@H](O[C@@H]3O[C@H](CO)[C@@H](O)[C@H](O)[C@H]3O)[C@H]12`, the Potency is reported as “inactive”. With `Cc1coc2c1CC1OC1(C)CCC1OC1(C)C2` (stereo unspecified) the Potency was “inactive”. `C[C@@H]1O[C@@H](O[C@@H]2[C@@H](O)[C@H](O[C@@H]3[C@@H](O)[C@@H](O)[C@H](O[C@H]4[C@H](OC(=O)[C@]56CCC(C)(C)C[C@H]5C5=CCC7[C@@]8(C)C[C@H](O)[C@H](O[C@@H]9O[C@H](C(=O)O)[C@@H](O)[C@H](O)[C@H]9O)[C@@](C)(CO)C8[C@H](O)C[C@@]7(C)[C@]5(C)CC6)OC[C@H](O)[C@@H]4O)O[C@H]3C)OC[C@H]2O)[C@H](O)[C@H](O)[C@H]1O` (stereo partly specified) showed an activity change, negative = cell killing of -21.5% [at 9.23 µM]. In the case of `O=C(/C=C/c1ccc(O)cc1)OCC1=C[C@@H](O)[C@@H]2C=CO[C@@H](O[C@@H]3O[C@H](CO)[C@@H](O)[C@H](O)[C@H]3O)[C@H]12`, the Potency is reported as “inactive”. With `C=C1C[C@]23C[C@H]1CC[C@H]2[C@@]12C=C[C@H](O)[C@@](C)(C(=O)O1)[C@H]2[C@@H]3C(=O)O` the Potency was “inactive”. For `CCC(NC(=O)CC(NC(=O)C(CO)NC(=O)C(CC)NC(=O)c1ccc[nH]1)c1ccccc1)C(=O)O` (stereo unspecified), the Potency was “inactive”. In the case of `C[C@]12CCC(=O)C=C1[C@@H](O)C[C@@H]1[C@@H]2[C@@H](O)C[C@@]2(C)[C@H]1CC[C@]2(O)C(=O)CO`, the Potency is reported as “inactive”. For `C=C1CC2(C(=O)O)CC1CCC2C1(C)CCCC2(C)C(=O)OC(O)C21` (stereo unspecified), the Potency was “inactive”. Work on `C[C@@H](O)[C@H](N)C(=O)N1CCC[C@H]1C(=O)N1CCC[C@H]1C(=O)N[C@H](C(N)=O)[C@@H](C)O` (H-TPPT-NH2) yielded an activity change, negative = cell killing of -0.759% [at 9.23 µM]. With `C[C@H]1C[C@H]2[C@@H]3CCC4=CC(=O)C=C[C@]4(C)[C@@]3(F)[C@@H](O)C[C@]2(C)[C@@]1(O)C(=O)COP(=O)(O)O` the Potency was 57.8 nM (active). With `COC(=O)C1=C[C@@H](O)[C@@H](O)[C@H](O[C@@H]2O[C@H](COC(=O)/C=C/c3ccccc3)[C@@H](O)[C@H](O)[C@H]2O)C1` the Potency was “inactive”. In the case of `CC(=O)[C@@H]1CC[C@]2(C(=O)O)CC[C@]3(C)C(CCC4[C@@]5(C)CC[C@H](O)C(C)(C)C5CC[C@]43C)C12` (stereo partly specified), the Potency is reported as “inactive”. For `O=C(O[C@H]1[C@@H]2C[C@@H]3OC[C@@](O)([C@H]2[C@H](O[C@@H]2O[C@H](CO)[C@@H](O)[C@H](O)[C@H]2O)O3)[C@@H]1O)c1ccccc1`, the Potency was “inactive”. For `C/C=C/C=C/C=C/C(=O)O[C@@H]1[C@@H](OC)C2=C(C(=O)N(C(C)C(=O)O)C2)[C@@]2(C)CCCC(C)(C)[C@H]12` (stereo partly specified), the Potency was “inactive”. With `CC1CCC2(C(=O)OC3OC(CO)C(O)C(O)C3O)CCC3(C)C(=CCC4C5(C)CC(O)C(O)C(C)(C(=O)O)C5CCC43C)C2C1(C)O` (stereo unspecified) the Potency was “inactive”. For `COc1ccc(C(=O)O[C@H]2CC(C)=CC[C@@]3(C)[C@@H](OC(C)=O)C[C@@](O)(C(C)C)[C@H]23)cc1`, the Potency was “inactive”. For `CC(C)=CCc1ccc(Oc2c(O)cc(C)cc2CO)c(C(=O)O)c1O`, the Potency was “inactive”. For `CCN[C@@H]1C[C@H](N)[C@@H](O[C@H]2OC(CN)=CC[C@H]2N)[C@H](O)[C@H]1O[C@H]1OC[C@](C)(O)[C@H](NC)[C@H]1O`, the Potency was “inactive”. In the case of `C=C1[C@@H]2CC[C@@]3(C)[C@H](c4ccoc4)OC(=O)C[C@]13O[C@H]1CC(=O)C(C)(C)[C@H](CC(=O)OC)[C@]12C`, the Potency is reported as “inactive”.
